Measured values from PubChem BioAssay (NCATS).
Results filed as inconclusive are left out. Active and inactive are the calls of the source. Calls come from the whole dose curve.

Legend:
[1] = Primary qHTS for inhibitors of SARS-S pseudo-typed particle cell entry (AID 1479145); note: nearly all actives have a fitted effect of over 45% in size
[2] = Primary qHTS for Huh7 cytotoxicity: counterscreen for inhibitors of MERS-S pseudotyped particle cell entry (AID 1479147)
[3] = Primary qHTS for inhibitors of MERS-S pseudo-typed particle cell entry (AID 1479149); note: nearly all actives have a fitted effect of over 60% in size
[4] = Primary qHTS for Vero E6 cytotoxicity: counterscreen for inhibitors of SARS-S pseudo-typed particle cell entry (AID 1479150)

Measured: Potency

CO/N=C(/C(=O)N[C@@H]1C(=O)N2C(C(=O)O)=C(Cn3nnc(C)n3)CS[C@H]12)c1csc(N)n1
inactive: all assays above

Oc1cccc(-c2c3nc(c(-c4cccc(O)c4)c4ccc([nH]4)c(-c4cccc(O)c4)c4nc(c(-c5cccc(O)c5)c5ccc2[nH]5)CC4)C=C3)c1
inactive: all assays above

CN1CCCN=C1/C=C/c1cccs1
inactive: all assays above

Nc1c(CC(=O)O)cccc1C(=O)c1ccc(Br)cc1
inactive: all assays above

CCCCNc1cc(C(=O)O)cc(S(N)(=O)=O)c1Oc1ccccc1
inactive: all assays above

O=C(OCC(COC(=O)c1cccnc1)(COC(=O)c1cccnc1)COC(=O)c1cccnc1)c1cccnc1
inactive: all assays above

CC1(C)O[C@@H]2C[C@H]3[C@@H]4CCC5=CC(=O)CC[C@]5(C)[C@@]4(F)[C@@H](O)C[C@]3(C)[C@]2(C(=O)CCl)O1
inactive: all assays above

CC(=O)CCC(=O)O
inactive: all assays above

CCOC(=O)C(C)(C)Oc1ccc(Cl)cc1
inactive: all assays above

O=C(O)COC(=O)Cc1ccccc1Nc1c(Cl)cccc1Cl
inactive: all assays above

Cc1[nH]c(C)c(Cl)c(=O)c1Cl
inactive: all assays above

CCOC(=O)OC(C)OC(=O)[C@@H]1N2C(=O)[C@@H](NC(=O)[C@H](N)c3ccccc3)[C@H]2SC1(C)C (some centres undefined)
inactive: all assays above

CN(C)CCN(Cc1cccs1)c1ccccn1
inactive: all assays above

O=C1OC2(c3ccccc31)c1cc(I)c(O)c(I)c1Oc1c2cc(I)c(O)c1I
inactive: all assays above

CCCCOc1ccc(OCCCN2CCOCC2)cc1
inactive: all assays above

Cc1cc(=O)oc2cc(O)ccc12
inactive: all assays above

Nc1ccc(S(=O)(=O)Nc2cnc3ccccc3n2)cc1
inactive: all assays above

CN1CCOC(c2ccccc2)c2ccccc2C1 (centres undefined)
inactive: all assays above

CC[N+](CC)(CC)CCOC(=O)C(C1CCCC1)C1CCCC1
inactive: all assays above

CCCOc1ccc(C(=O)OCCN(CC)CC)cc1N
inactive: all assays above

OC1C(O)C(O)C(O)C(O)C1O (centres undefined)
inactive: all assays above
